The source made the active and inactive calls. Unless noted, the rule behind the calls is not given here.
How the values were obtained:
[1] = compound effects on lung adenocarcinoma cell viability – A549, calcein-AM fluorescence, 48 h, basal, profiling panel (AID 1162); conditions: higher = more signal; note: test concentration not given here
[2] = compound effects on differentiated 3T3-L1 adipocyte viability – cell-based, 3T3-L1 adipocytes, calcein-AM fluorescence, 48 h, basal, profiling panel (AID 1163); conditions: 3T3-L1 adipocytes viability, higher = more signal; note: test concentration not given here
[3] = compound effects on hepatocellular carcinoma cell viability – HepG2, calcein-AM fluorescence, 48 h, basal, profiling panel (AID 1164); conditions: higher = more signal; note: test concentration not given here
[4] = compound effects on multiple myeloma cell viability – MM1S, calcein-AM fluorescence, 48 h, basal, profiling panel (AID 1165); conditions: higher = more signal; note: test concentration not given here
[5] = calcein-AM signal in unstimulated myeloma cells – cell-based, calcein-AM fluorescence, 48 h, PK04 Diversity Set, profiling panel (AID 1166); conditions: RPMI8226 myeloma viability, higher = more signal;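 note: cells grown under basal conditions without added stimulus; test concentration not given here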
[6] = JC-1 mitochondrial signal, unstimulated HepG2 cells – cell-based, JC-1 fluorescence, 24 h, 100 nL compound, profiling panel (AID 1167); conditions: HepG2 mitochondrial potential, higher = more signal; note: test concentration not given here
[7] = JC-1 mitochondrial signal, unstimulated adipocytes – cell-based, JC-1 fluorescence, 3T3-L1 adipocytes, 24 h, 100 nL compound, profiling panel (AID 1168); conditions: JC-1 mitochondrial fluorescence, higher = more signal, called active from +8 up or from −8 down; note: test concentration not given here
[8] = JC-1 mitochondrial signal, unstimulated myeloma cells – cell-based, JC-1 fluorescence, RPMI8226, 24 h, 100 nL compound, profiling panel (AID 1169); conditions: JC-1 mitochondrial potential fluorescence, higher = more signal; note: test concentration not given here
[9] = JC-1 mitochondrial signal, unstimulated MM1S myeloma – cell-based, JC-1 fluorescence, 24 h, 100 nL compound, profiling panel (AID 1170); conditions: MM1S mitochondrial potential, higher = more signal; note: test concentration not given here
[10] = resazurin metabolic signal in A549 cells – cell-based, resazurin fluorescence, 24 h, PK04 Diversity Set, profiling panel (AID 1171); conditions: A549 viability, higher = more signal, called active from +8 up or from −8 down; note: test concentration not given here
[11] = resazurin metabolic signal in HepG2 cells – cell-based, resazurin fluorescence, 24 h, PK04 Diversity Set, profiling panel (AID 1172); conditions: HepG2 viability, higher = more signal; note: test concentration not given here
[12] = budding yeast growth changes without added modifier – OD600, strain BY4716, 24 h, basal condition, primary screen (AID 1173); conditions: S. cerevisiae BY4716 growth, OD600, 24 h; higher = more signal, called active from +8 up or from −8 down
[13] = viability profiling in MM1S myeloma cells – cell-based, resazurin fluorescence, basal, 24 h, PK04 Diversity Set, profiling panel (AID 1174); conditions: higher = more signal, called active from +8 up or from −8 down; note: test concentration not given here
[14] = biological target: Dihydroorotate dehydrogenase (quinone), mitochondrial (Plasmodium falciparum (isolate 3D7)) (UniProt Q08210); test: inhibition of P. falciparum DHODH – biochemical, C-terminal His tag, absorbance 600 nm, primary screen (AID 1175); conditions: PfDHODH enzyme, DCIP absorbance 600 nm; higher = more signal, called active from +8 up or from −8 down;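 note: recombinant parasite enzyme with a five histidine tag at its C terminus; test concentration not given here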
Sequence of Dihydroorotate dehydrogenase (quinone), mitochondrial (Plasmodium falciparum (isolate 3D7)) (Q08210 whole entry, looked up): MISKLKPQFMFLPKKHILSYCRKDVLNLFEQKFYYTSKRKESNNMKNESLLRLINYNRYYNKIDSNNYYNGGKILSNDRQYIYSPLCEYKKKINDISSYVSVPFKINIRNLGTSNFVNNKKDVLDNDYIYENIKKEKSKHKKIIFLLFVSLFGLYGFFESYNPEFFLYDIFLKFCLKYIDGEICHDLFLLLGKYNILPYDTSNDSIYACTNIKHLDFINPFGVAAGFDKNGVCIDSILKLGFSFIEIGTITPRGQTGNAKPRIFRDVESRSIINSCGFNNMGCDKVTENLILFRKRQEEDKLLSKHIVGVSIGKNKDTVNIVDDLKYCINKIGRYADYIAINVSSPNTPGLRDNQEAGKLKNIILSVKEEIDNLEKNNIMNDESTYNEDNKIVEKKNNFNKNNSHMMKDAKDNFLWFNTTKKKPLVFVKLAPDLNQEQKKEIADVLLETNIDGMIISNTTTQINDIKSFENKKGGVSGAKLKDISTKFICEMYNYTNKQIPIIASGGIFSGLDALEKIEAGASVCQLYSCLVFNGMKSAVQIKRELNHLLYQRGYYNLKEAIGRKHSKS

[15] = inhibition of PAO1 biofilm formation – strain PAO1, LB-PBS medium, absorbance 600 nm, primary screen (AID 1176); note: test concentration not given here; conditions: P. aeruginosa PAO1 growth/biofilm, A600, 12 h; higher = more signal
[16] = growth modulation of vineyard yeast isolate – strain RM11-1a, OD600, basal, 24 h, primary screen (AID 1177);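 note: cultures grown under basal conditions with no added stressor; test concentration not given here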; conditions: S. cerevisiae RM11-1a growth, OD600, 24 h; higher = more signal, called active from +8 up or from −8 down
[17] = growth of efflux-deficient E. coli DRC39 – strain DRC39, OD650, 24 h, E. coli filamentation inducers, primary screen (AID 1178);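 note: growth measured as culture turbidity by optical density at 650 nm; test concentration not given here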; conditions: E. coli DRC39 acrAB, higher = more signal, called active from +8 up or from −8 down
[18] = growth of efflux-deficient E. coli DRC39 – strain DRC39, OD650, 48 h, E. coli filamentation inducers, primary screen (AID 1179);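 note: screen aims at cell division blockers that make cells filament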; conditions: E. coli DRC39 delta-acrAB growth, higher = more signal, called active from +8 up or from −8 down
[19] = viability profiling in RPMI8226 myeloma cells – cell-based, resazurin fluorescence, basal, 24 h, PK04 Diversity Set, profiling panel (AID 1180); conditions: higher = more signal;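 note: RPMI8826 multiple myeloma cell line at 5000 cells per well; test concentration not given here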
[20] = biological target: E3 ubiquitin-protein ligase XIAP (Homo sapiens) (UniProt P98170); test: small molecules binding XIAP protein – biophysical, small-molecule microarray, fluorescence 635 nm, primary screen (AID 1181); conditions: higher = more signal;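 note: score merges 667 nm emission and signal to noise over triplicate slides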
Sequence of E3 ubiquitin-protein ligase XIAP (Homo sapiens) (P98170 whole entry, looked up): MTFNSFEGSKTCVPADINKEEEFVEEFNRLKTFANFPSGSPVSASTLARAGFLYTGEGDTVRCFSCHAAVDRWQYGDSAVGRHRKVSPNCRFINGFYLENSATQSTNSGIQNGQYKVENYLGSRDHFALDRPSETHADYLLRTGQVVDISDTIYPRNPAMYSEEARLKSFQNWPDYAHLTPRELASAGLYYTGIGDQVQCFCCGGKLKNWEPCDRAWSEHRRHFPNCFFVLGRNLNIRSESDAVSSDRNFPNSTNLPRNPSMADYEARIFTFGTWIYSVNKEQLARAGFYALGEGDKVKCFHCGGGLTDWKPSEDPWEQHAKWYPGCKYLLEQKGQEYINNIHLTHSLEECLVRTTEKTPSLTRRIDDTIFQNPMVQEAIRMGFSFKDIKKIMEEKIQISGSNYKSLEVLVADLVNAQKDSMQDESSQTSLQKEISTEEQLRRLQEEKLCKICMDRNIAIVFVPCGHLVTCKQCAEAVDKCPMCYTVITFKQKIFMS

SMILES	z-score [1]	z-score [2]	z-score [3]	z-score [4]	z-score [5]	z-score [6]	z-score [7]	z-score [8]	z-score [9]	z-score [10]	z-score [11]	z-score [12]	z-score [13]	composite z-score [14]	z-score [15]	z-score [16]	z-score [17]	z-score [18]	z-score [19]	composite z-score [20]
CC(=O)NCCCC[C@@H]1NC(=O)[C@H]2C[C@@H](C(=O)NCCCC[N+](C)(C)C)[C@@H](c3cccc(OCCO)c3)N2C1=O	-0.443	0.247	-0.641	-1.7	0.206	0.105	0.169 (inactive)	-0.336	1.03	-0.549 (inactive)	-0.704	0.294 (inactive)	0.785 (inactive)	-30.8 (active)	0.45 (inactive)	-0.724 (inactive)	0.417 (inactive)	-0.369 (inactive)	0.228	0.0223
C=CCC(OC(C)=O)[C@@H]1[C@@H](N(Cc2cccc3ccccc23)C(=O)Cc2ccc(OC)cc2)c2cc(OCCCO)ccc2N1C(=O)c1ccc2ccccc2n1 (stereo not given in full)	-0.639	1.69	0.493	-1.27	-0.192	1.64	-0.0994 (inactive)	0.106	0.306	0.679 (inactive)	0.602	0.0243 (inactive)	-0.415 (inactive)	-0.175 (inactive)	-0.145 (inactive)	-0.212 (inactive)	0.884 (inactive)	0.284 (inactive)	0.0309	0.343
C=C(CCCC)/C(=C/C[C@@H](OC(=O)c1ccncc1)c1ccccc1OCCO)c1cnc2ccccc2c1	0.453	1.21	-0.158	-3.2	-2	1.41	-2 (inactive)	-0.629	1.46	-0.488 (inactive)	-0.846	-2.19 (inactive)	-1.09 (inactive)	-3.38 (inactive)	1.07 (inactive)	-0.592 (inactive)	-0.334 (inactive)	-0.514 (inactive)	0.133	-0.0599
CCOC(=O)C[C@H]1[C@H](OC(=O)c2ccccc2-c2ccccc2)[C@@H](NC(=O)c2ccc(-c3ccccc3)cc2)c2cc(OCCCO)ccc2N1C(=O)c1ccc2ccccc2n1	-0.137	-0.163	0.336	0.402	-0.485	-0.149	1.18 (inactive)	0.0491	-0.63	0.524 (inactive)	-0.0523	0.662 (inactive)	0.128 (inactive)	-0.0558 (inactive)	0.318 (inactive)	0.752 (inactive)	-0.447 (inactive)	-0.0565 (inactive)	0.636	0.0891
Cc1ccc(S[C@]2(C(=O)NCC(F)(F)F)CC(=O)N(Cc3ccccc3C(F)(F)F)[C@@H]2c2ccc(CO)cc2I)cc1	1.45	-0.438	0.707	-1.56	-1.71	0.16	0.0898 (inactive)	-0.597	-2.22	0.328 (inactive)	0.719	-3.66 (inactive)	-2.62 (inactive)	0.196 (inactive)	-0.0623 (inactive)	-1.21 (inactive)	0.506 (inactive)	1.21 (inactive)	-1.15	0.531
CCOC(=O)C1=CC[C@@H](c2ccccc2C(F)(F)F)N(S(=O)(=O)c2ccc(C)cc2)[C@H]1c1ccc(C#N)cc1	-0.711	-0.842	-0.326	-0.509	-0.214	-1.02	-0.544 (inactive)	0.801	-0.81	-0.035 (inactive)	-0.0666	1.02 (inactive)	-1.39 (inactive)	-0.0408 (inactive)	1.01 (inactive)	-0.171 (inactive)	-0.534 (inactive)	0.312 (inactive)	-0.823	-0.0172
C=CC1c2cc(O)c(OC)cc2CCN1Cc1cc2c(cc1Br)OCO2 (stereo not given)	-3.63	1.28	-4.07	-3.17	-4.57	-2.98	-0.196 (inactive)	-0.743	-0.348	-1.67 (inactive)	-1.95	-12.5 (active)	-2.21 (inactive)	-7.6 (inactive)	-0.0065 (inactive)	-2.09 (inactive)	-0.929 (inactive)	-1.69 (inactive)	-2.82	-0.0525
CC(C)OC(=O)C=C1C[C@@H](c2ccc(C(F)(F)F)cc2)O[C@@H](c2ccc(C(F)(F)F)cc2)O1	0.944	-0.168	0.114	-2.49	-1.51	-0.393	0.958 (inactive)	-0.478	-1.02	0.452 (inactive)	0.54	-5.34 (inactive)	0.533 (inactive)	-1.4 (inactive)	0.257 (inactive)	-1.93 (inactive)	0.2 (inactive)	1.41 (inactive)	0.0779	0.371
O=c1n(-c2ccccc2)c(=O)n2n1CC(COc1ccccc1)=C([C@H](O)CCc1ccccc1)[C@@H]2CO	-0.0498	0.725	0.787	-1.44	-2.34	-1.2	0.0027 (inactive)	0.0482	-1.98	-0.962 (inactive)	-0.633	-2.28 (inactive)	-0.83 (inactive)	-1.09 (inactive)	-0.0126 (inactive)	-3.02 (inactive)	1.24 (inactive)	0.395 (inactive)	-0.0454	-0.472
